{"source": "PubChem BioAssay (NCATS)", "key": {"[1]": {"assay": "AP1 Signaling Pathway (AID 357); also: % is scaled to controls: 0 for no effect and ±100 for the full control effect", "conditions": "ME-180 AP-1-bla reporter, EGF-induced, beta-lactamase ratio, 5 h", "method_in_brief": "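Titration-series screen for positive or negative modulators of EC50 EGF-induced signaling in ME-180 cells carrying an AP-1-driven beta-lactamase reporter. After 5 hours at 37 degrees Celsius, CCF4 460nm/530nm emission ratio gave %Activity; AC50 values derived.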"}, "[2]": {"biological_target": "Cytochrome P450 1A2 (Homo sapiens) (UniProt P05177)", "sequence (P05177 whole entry, looked up)": "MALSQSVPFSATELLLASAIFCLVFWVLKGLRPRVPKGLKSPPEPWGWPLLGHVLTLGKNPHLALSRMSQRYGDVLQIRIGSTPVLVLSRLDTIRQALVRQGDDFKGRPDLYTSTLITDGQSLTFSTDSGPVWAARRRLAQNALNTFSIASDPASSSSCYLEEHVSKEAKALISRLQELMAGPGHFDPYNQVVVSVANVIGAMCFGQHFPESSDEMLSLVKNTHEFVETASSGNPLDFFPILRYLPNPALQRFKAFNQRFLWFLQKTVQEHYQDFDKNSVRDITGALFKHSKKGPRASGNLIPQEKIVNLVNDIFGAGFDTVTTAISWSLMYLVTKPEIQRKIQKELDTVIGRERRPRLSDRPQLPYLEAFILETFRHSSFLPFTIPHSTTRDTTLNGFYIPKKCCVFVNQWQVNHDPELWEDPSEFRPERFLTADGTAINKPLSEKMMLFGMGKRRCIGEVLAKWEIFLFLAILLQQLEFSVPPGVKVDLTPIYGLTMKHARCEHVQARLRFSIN", "assay": "p450-cyp1a2 (AID 410; calls by dose curve; also: potency is read from the fitted curve at half-maximal effect;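 as to activity change, negative = inhibition: -100% = full effect of reference inhibitor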)", "conditions": "recombinant CYP1A2, luciferin-ME demethylation, luminescence; series mostly up to 25.6 µM", "method_in_brief": "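20nM CYP1A2 with 100uM Luciferin-ME (at Km) in 100mM KPO4; compound preincubated 10 min, NADPH regeneration added, 60 min at room temperature. Luciferin quantified by luminescence after detection reagent; normalized to 57 uM furafylline.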"}, "[3]": {"assay": "NFAT Signaling Pathway (AID 444); also: % is scaled to controls: 0 for no effect and ±100 for the full control effect", "conditions": "Jurkat NFAT-bla M1, carbachol, beta-lactamase ratio, 5 h", "method_in_brief": "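Read-out: CCF4 FRET ratio (460 nm/530 nm) after 1 h RT dye loading, used for %activity and AC50 from titration series. Cells: Jurkat NFAT-β-lactamase/M1 line, treated with compound plus 1 uM carbachol for 5 h, 37 °C.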"}, "[4]": {"biological_target": "Glucocorticoid receptor (Homo sapiens) (UniProt P04150)", "sequence (P04150 whole entry, looked up, the tested form may be a part)": "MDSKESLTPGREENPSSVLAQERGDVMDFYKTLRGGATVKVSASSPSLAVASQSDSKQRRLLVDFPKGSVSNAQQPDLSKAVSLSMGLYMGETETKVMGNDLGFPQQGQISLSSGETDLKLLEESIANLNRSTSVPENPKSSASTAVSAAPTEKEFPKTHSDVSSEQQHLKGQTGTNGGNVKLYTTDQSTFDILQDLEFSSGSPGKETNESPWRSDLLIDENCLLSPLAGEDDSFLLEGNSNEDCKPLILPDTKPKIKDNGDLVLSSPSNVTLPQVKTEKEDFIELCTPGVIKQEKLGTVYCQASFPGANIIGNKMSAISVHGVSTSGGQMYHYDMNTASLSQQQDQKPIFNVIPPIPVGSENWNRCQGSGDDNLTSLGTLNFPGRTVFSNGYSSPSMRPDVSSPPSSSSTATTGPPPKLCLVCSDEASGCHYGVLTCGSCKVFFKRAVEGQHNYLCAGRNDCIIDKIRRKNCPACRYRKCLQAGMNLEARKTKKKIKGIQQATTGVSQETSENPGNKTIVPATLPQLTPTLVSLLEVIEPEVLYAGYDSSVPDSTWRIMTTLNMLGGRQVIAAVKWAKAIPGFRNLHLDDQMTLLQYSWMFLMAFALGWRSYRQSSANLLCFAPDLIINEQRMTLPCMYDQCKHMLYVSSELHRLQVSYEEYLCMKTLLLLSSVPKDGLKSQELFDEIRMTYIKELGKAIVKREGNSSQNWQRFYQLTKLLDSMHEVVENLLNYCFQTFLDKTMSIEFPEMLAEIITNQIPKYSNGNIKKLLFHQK", "assay": "GR-GFP Redistribution (AID 450;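 active = compounds whose dose series gives a full or clear partial fitted curve of increased nuclear translocation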; also: potency is read from the fitted curve at half-maximal effect)", "conditions": "U2OS GR-GFP nuclear translocation, laser cytometry, 2 h"}, "[5]": {"biological_target": "Glucocorticoid receptor (Homo sapiens) (UniProt P04150)", "assay": "GR-EFC Redistribution (AID 451; calls by dose curve; also: potency is read from the fitted curve at half-maximal effect)", "conditions": "CHO-K1 GR-EFC translocation, beta-gal luminescence, 2 h", "method_in_brief": "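Translocation of GR-ED fusion to nuclear EA restores b-gal, read by luminescence after 1 h room-temperature detection. Engineered CHO-K1 biosensor cells, 1,000/well, exposed 2 h at 37 C to titrations up to 46 uM final.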"}, "[6]": {"biological_target": "Mitogen-activated protein kinase 10 (Mus musculus) (UniProt Q61831)", "assay": "JNK3 AlphaScreen Assay (AID 530);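 also: signal reports phosphorylation of biotinylated GST-cJun 1-79 at Ser73 with 10 µM ATP; % is scaled to controls: 0 for no effect and ±100 for the full control effect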", "conditions": "JNK3 lysate, c-Jun phosphorylation; series mostly up to 25.6 µM", "method_in_brief": "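Compound titrations were preincubated 15 minutes at room temperature with substrate, antibody and pre-activated JNK3-containing HepG2 lysate. Reactions were started with 10 uM ATP and stopped with EDTA-containing bead buffer for AlphaScreen detection.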"}, "[7]": {"assay": "Stat Signaling Pathway (AID 446);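 also: ME-180 cervical cancer cells given 40 pM IL-6 alongside compound; % is scaled to controls: 0 for no effect and ±100 for the full control effect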", "conditions": "ME-180 SIE beta-lactamase reporter, IL-6 stimulated, 5 h", "method_in_brief": "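IL-6/STAT signaling read in ME-180 cells via an SIE beta-lactamase reporter. Stimulus was 40 pM IL-6 (its AC50) for 5 hrs, so both activation and inhibition register.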"}, "[8]": {"biological_target": "Lysosomal acid glucosylceramidase (Homo sapiens) (UniProt P04062)", "sequence (P04062 whole entry, looked up)": "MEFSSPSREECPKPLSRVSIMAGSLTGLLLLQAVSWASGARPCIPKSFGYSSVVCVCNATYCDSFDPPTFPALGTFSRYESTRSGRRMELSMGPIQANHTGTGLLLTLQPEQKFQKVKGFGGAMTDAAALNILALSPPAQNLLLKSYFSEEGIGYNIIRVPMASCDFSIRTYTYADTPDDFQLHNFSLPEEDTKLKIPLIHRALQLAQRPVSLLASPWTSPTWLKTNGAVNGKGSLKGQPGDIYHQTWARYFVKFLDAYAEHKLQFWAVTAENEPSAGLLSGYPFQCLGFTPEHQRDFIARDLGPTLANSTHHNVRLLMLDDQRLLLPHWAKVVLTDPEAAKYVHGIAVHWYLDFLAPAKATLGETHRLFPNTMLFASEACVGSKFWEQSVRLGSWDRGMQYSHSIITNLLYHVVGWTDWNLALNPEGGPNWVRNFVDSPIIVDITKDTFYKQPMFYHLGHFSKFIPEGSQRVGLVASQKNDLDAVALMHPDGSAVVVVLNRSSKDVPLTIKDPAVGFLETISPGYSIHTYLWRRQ", "assay": "Glucocerebrosidase-p2 (AID 348; in the data active = potency below about 10 µM; also: potency is read from the fitted curve at half-maximal effect)", "conditions": "purified GBA, blue fluorogenic substrate, 40 min", "method_in_brief": "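Compounds titrated from 0.6 nM upwards against 0.2 nM enzyme in pH 5.9 citric acid/KH2PO4, taurocholate, tween-20; blue fluorogenic substrate 80 uM, 40 min room temperature, stopped and read Ex 365/Em 440 for AC50.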"}, "[9]": {"assay": "Cell Viability - Jurkat (AID 426;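 active = dose-dependent loss of cell ATP signal giving a full or clear fitted curve, ranked by lower potency value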; also: potency is read from the fitted curve at half-maximal effect)", "conditions": "qHTS", "method_in_brief": "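Jurkat (Clone E6-1) cells, 5000/well in complete medium, exposed to compounds for 40 hr at 37C; intracellular ATP measured by CellTiter-Glo luminescence after 20 min at room temperature. AC50 from Hill fits.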"}, "[10]": {"assay": "Cell Viability - N2a (AID 540; active = well fitted curve in the direction sought with a large enough effect; an effect the other way counts as inactive or inconclusive; also: potency is read from the fitted curve at half-maximal effect; nearly all actives have a fitted effect of over 45% in size)", "conditions": "N2a mouse neuroblastoma cell viability; activity change, negative = cytotoxicity: at 92.2 µM (top of the series)", "method_in_brief": "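Mouse neuroblastoma N2a cells, 1500/well, exposed to compounds 40 h at 37 °C in complete medium. Viability measured as cellular ATP by CellTiter-Glo luminescence; AC50 from Hill fits of concentration-response.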"}, "[11]": {"assay": "Cell Viability - NIH 3T3 (AID 541; active = well fitted curve in the direction sought with a large enough effect; an effect the other way counts as inactive or inconclusive; also: potency is read from the fitted curve at half-maximal effect; nearly all actives have a fitted effect of over 25% in size)", "conditions": "NIH 3T3 cell viability, qHTS; activity change, negative = cytotoxicity: at 92.2 µM (top of the series)", "method_in_brief": "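Mouse NIH 3T3 fibroblasts, 1000 cells/well, rested 5 hr at 37 °C, then exposed to compound for 40 hr at 37 °C in complete medium. Viability read as intracellular ATP by CellTiter-Glo luminescence; AC50 from Hill-equation fits of concentration-response data.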"}, "[12]": {"assay": "Cell Viability - HUV-EC-C (AID 542; active = well fitted curve in the direction sought with a large enough effect; an effect the other way counts as inactive or inconclusive; also: potency is read from the fitted curve at half-maximal effect; nearly all actives have a fitted effect of over 35% in size)", "conditions": "HUV-EC-C endothelial cell viability, qHTS; series mostly up to 92.2 µM", "method_in_brief": "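HUV-EC-C human vascular endothelial cells, 1000/well, exposed to compound for 40 hr at 37 °C in complete medium. Intracellular ATP was read by CellTiter-Glo luminescence. AC50 came from Hill-equation fits of concentration-response data.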"}, "[13]": {"assay": "Cell Viability - H-4-II-E (AID 543; active = well fitted curve in the direction sought with a large enough effect; an effect the other way counts as inactive or inconclusive; also: potency is read from the fitted curve at half-maximal effect; nearly all actives have a fitted effect of over 35% in size)", "conditions": "H-4-II-E rat hepatoma viability; series mostly up to 92.2 µM", "method_in_brief": "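Rat hepatoma H-4-II-E cells, 1500 per well, treated 40 h at 37 °C in complete medium. Cellular ATP read by CellTiter-Glo luminescence; AC50 from Hill fits of concentration-response.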"}}, "note": "Where “and” joins values, the source holds several entries; their conditions need not be identical. Equal entries are not always repeated. Unmarked numbers belong to inactive results. Inconclusive results are not listed. Calls of active or inactive are those of the source. Unless noted, calls follow the shape of the dose curve; as a rule, active = well fitted curve in either direction with a large enough effect (not every such curve was filed as active); inconclusive = small, poorly fitted or top-dose-only effect, or another doubt; inactive = flat fitted curve, though single readings scatter.", "data": [{"molecule": "CCCCOc1cc(C(=O)NCCN(CC)CC)c2ccccc2n1", "values": [{"measurement": "activity change, negative = inhibition", "setting": "[1]; at 17.2 µM (top of the series)", "value": "13.7% and 13.1% and 14.9%"}, {"measurement": "Potency", "setting": "[2]", "value": "5.01 µM (active)"}, {"measurement": "activity change, negative = inhibition", "setting": "[3]; at 17.2 µM (top of the series)", "value": "3.91% and -0.708% and -6.28%"}, {"measurement": "Potency", "setting": "[4]", "value": "> 20.6", "unit": "µM"}, {"measurement": "Potency", "setting": "[5]", "value": "> 20.6", "unit": "µM"}, {"measurement": "outcome", "setting": "[6]", "value": "inactive"}]}, {"molecule": "O=C(CCCN1CCC(O)(c2ccc(Br)cc2)CC1)c1ccc(F)cc1", "values": [{"measurement": "activity change, negative = inhibition", "setting": "[1]; at 17.2 µM (top of the series)", "value": 13.1, "unit": "%"}, {"measurement": "Potency", "setting": "[2]", "value": "5.01 µM (active)"}, {"measurement": "activity change, negative = inhibition", "setting": "[3]; at 17.2 µM (top of the series)", "value": -24.7, "unit": "%"}, {"measurement": "activity, negative = inhibition", "setting": "[7]; at 17.2 µM (top of the series)", "value": 1.5, "unit": "%"}, {"measurement": "Potency", "setting": "[4]", "value": "> 20.6", "unit": "µM"}, {"measurement": "Potency", "setting": "[5]", "value": "> 20.6", "unit": "µM"}, {"measurement": "outcome", "setting": "[6]", "value": "inactive"}]}, {"molecule": "Nc1nc2ncc(CNc3ccc(C(=O)N[C@@H](CCC(=O)O)C(=O)O)cc3)nc2c(=O)[nH]1", "values": [{"measurement": "activity change, negative = inhibition", "setting": "[1]; at 17.2 µM (top of the series)", "value": 0.033, "unit": "%"}, {"measurement": "Potency", "setting": "[2]", "value": "inactive"}, {"measurement": "activity change, negative = inhibition", "setting": "[3]; at 17.2 µM (top of the series)", "value": 2.08, "unit": "%"}, {"measurement": "Potency", "setting": "[4]", "value": "> 20.6", "unit": "µM"}, {"measurement": "Potency", "setting": "[5]", "value": "> 20.6", "unit": "µM"}, {"measurement": "outcome", "setting": "[6]", "value": "inactive"}]}, {"molecule": "O=C1CCC(c2ccc(-n3ccnc3)cc2)=NN1", "values": [{"measurement": "activity change, negative = inhibition", "setting": "[1]; at 38 µM (top of the series)", "value": 14.9, "unit": "%"}, {"measurement": "Potency", "setting": "[2]", "value": "0.158 µM (active)"}, {"measurement": "activity change, negative = inhibition", "setting": "[3]; at 38 µM (top of the series)", "value": 3.77, "unit": "%"}, {"measurement": "activity, negative = inhibition", "setting": "[7]; at 38 µM (top of the series)", "value": 9.57, "unit": "%"}, {"measurement": "Potency", "setting": "[4]", "value": "> 46", "unit": "µM"}, {"measurement": "Potency", "setting": "[5]", "value": "> 46", "unit": "µM"}, {"measurement": "outcome", "setting": "[6]", "value": "inactive"}]}, {"molecule": "CN(C)CCOc1ccccc1Cc1ccccc1", "values": [{"measurement": "activity change, negative = inhibition", "setting": "[1]; at 17.2 µM (top of the series)", "value": 16.9, "unit": "%"}]}, {"molecule": "Oc1ccc(Cl)cc1Sc1cc(Cl)ccc1O", "values": [{"measurement": "Potency", "setting": "[8]", "value": "> 11.4", "unit": "µM"}, {"measurement": "activity change, negative = inhibition", "setting": "[1]; at 7.69 µM (top of the series)", "value": -7.34, "unit": "%"}, {"measurement": "Potency", "setting": "[2]", "value": "3.98 µM (active)"}, {"measurement": "Potency", "setting": "[9]", "value": "56.7 µM (active)"}, {"measurement": "Potency", "setting": "[4]", "value": "> 46", "unit": "µM"}, {"measurement": "Potency", "setting": "[5]", "value": "> 9.22", "unit": "µM"}, {"measurement": "outcome", "setting": "[6]", "value": "inactive"}, {"measurement": "Potency", "setting": "[10]", "value": "31.6 µM (active)"}, {"measurement": "Potency", "setting": "[11]", "value": "31.6 µM (active)"}, {"measurement": "Potency", "setting": "[12]", "value": "31.6 µM (active)"}, {"measurement": "Potency", "setting": "[13]", "value": "39.8 µM (active)"}]}, {"molecule": "CC(C)NC[C@@H](O)COc1cccc2ccccc12", "values": [{"measurement": "activity change, negative = inhibition", "setting": "[1]; at 17.2 µM (top of the series)", "value": "7.5% and 12.8% and 4.83%"}, {"measurement": "activity change, negative = inhibition", "setting": "[1]; at 38 µM (top of the series)", "value": "17.5% and 11.4%"}, {"measurement": "activity change, negative = inhibition", "setting": "[3]; at 17.2 µM (top of the series)", "value": "5.75% and 5.85% and -11.9%"}, {"measurement": "activity change, negative = inhibition", "setting": "[3]; at 38 µM (top of the series)", "value": "4.84% and 0.806%"}, {"measurement": "outcome", "setting": "[6]", "value": "inactive"}]}, {"molecule": "C[N+]1(CCCCC[N+]2(C)CCCC2)CCCC1", "values": [{"measurement": "activity change, negative = inhibition", "setting": "[1]; at 17.2 µM (top of the series)", "value": 5.75, "unit": "%"}, {"measurement": "activity change, negative = inhibition", "setting": "[1]; at 38 µM (top of the series)", "value": 7.2, "unit": "%"}, {"measurement": "activity change, negative = inhibition", "setting": "[3]; at 17.2 µM (top of the series)", "value": -12.7, "unit": "%"}, {"measurement": "activity change, negative = inhibition", "setting": "[3]; at 38 µM (top of the series)", "value": -8.15, "unit": "%"}, {"measurement": "activity, negative = inhibition", "setting": "[7]; at 17.2 µM (top of the series)", "value": 14.2, "unit": "%"}, {"measurement": "activity, negative = inhibition", "setting": "[7]; at 38 µM (top of the series)", "value": 0.841, "unit": "%"}, {"measurement": "Potency", "setting": "[4]", "value": "> 46 µM and > 20.6 µM"}, {"measurement": "Potency", "setting": "[5]", "value": "> 46 µM and > 20.6 µM"}, {"measurement": "outcome", "setting": "[6]", "value": "inactive"}]}, {"molecule": "CC(C)(C(=O)c1cccnc1)c1cccnc1", "values": [{"measurement": "activity change, negative = inhibition", "setting": "[1]; at 17.2 µM (top of the series)", "value": 1.77, "unit": "%"}, {"measurement": "Potency", "setting": "[2]", "value": "12.6 µM (active)"}, {"measurement": "activity change, negative = inhibition", "setting": "[3]; at 17.2 µM (top of the series)", "value": -2.38, "unit": "%"}, {"measurement": "Potency", "setting": "[4]", "value": "> 20.6", "unit": "µM"}, {"measurement": "Potency", "setting": "[5]", "value": "> 20.6", "unit": "µM"}, {"measurement": "outcome", "setting": "[6]", "value": "inactive"}]}]}
